Structures are written as SMILES. Screen size: about 330,000 compounds; about 7,300 (2.2%) were called active. The list comes from a sample in which actives are over-represented; it also holds similar structures and randomly drawn compounds. Unmarked numbers belong to inactive results.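 How the source made its calls: active means inhibition of at least 40%; inactive means the rest.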

This test in a line: growth inhibition of tim10-1 ts yeast – luminescence, uHTS, primary screen (AID 463190).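 Further: mutant grown at 25 °C; 0% = DMSO wells with yeast and 100% = wells holding no yeast.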 Conditions: S. cerevisiae tim10-1 ts strain growth, BacTiter-Glo, 24 h; at 20 µM; active compounds read high.
Consider `O=C(O)c1ccccc1CSc1nc2ccccc2s1`, for which the inhibition is 2.18%. In the case of `NC(=O)c1sc2nc3c(c(-c4ccccc4)c2c1N)CCC3` it was 41.3% (active); in that of `Cc1ccc(S(=O)(=O)N(Cc2cccc([N+](=O)[O-])c2)C(=O)N2CCN(C)CC2)cc1`, 26.5%; in that of `O=C(NC1CCCC1)C(=O)c1c[nH]c2ccccc12`, -16.2%. In the case of `Cc1ccc2cc(C#N)c(NCCNC(=S)NCCCN3CCOCC3)nc2c1` it was -0.527%. In the case of `CC(C(=O)O)n1cnc2sc3c(c2c1=O)CCCC3` (stereo unspecified) it was 2.4%; in that of `CCn1c(COc2c(C)cccc2C)nnc1SCc1nc2ccccc2c(=O)[nH]1`, 40.2% (active); in that of `COc1ccc(NC(=O)C2COc3ccccc3O2)cc1` (stereo unspecified), 21.5%.

In the case of `Cc1noc(C)c1CCC(=O)N1CCCC(CO)(Cc2ccccc2)C1` (stereo unspecified), the inhibition is -14.1%.

For the compound `CCOC(=O)NC(=O)/C(C#N)=C\c1ccccc1`, the inhibition was 2.89%.

On to `CCn1cc(CNC(=O)c2cc([N+](=O)[O-])c(C)c([N+](=O)[O-])c2)cn1`, for which the inhibition was 14.3%. The value for `COc1ccc(/C=C(\C#N)C(=O)ONC2=NCCCCC2)cc1` was 48.2% (active); that for `COc1ccc(-c2onc(C)c2-c2ccc3c(c2)OCCO3)c(O)c1` was 22.7%; that for `Cc1[nH]c2ccc(C(=O)N3CCN(C)CC3)cc2c1C` was -12.6%. In the case of `CC(=O)c1cc(C#N)c(SCC(=O)Nc2nccs2)nc1C` it was -56.3%; in that of `Cc1ccc(S(=O)(=O)N(C)C)cc1NC(=O)c1ccc(-n2cncn2)c([N+](=O)[O-])c1`, -0.831%; in that of `CC(=O)NS(=O)(=O)c1ccc2c(c1)Cc1cc(S(=O)(=O)NC(C)=O)ccc1-2`, -1.53%.

For the compound `CN(Cc1cccs1)C(=O)Cc1c[nH]c2ccccc12`, the inhibition was 14.6%. In the case of `Cc1cc(C)c(S(=O)(=O)c2ccccc2)c(OC(=O)c2c(F)cccc2Cl)n1` it was 42.6% (active).

Take `CCc1ccc2oc(-c3ccc(N)cc3)nc2c1`: the inhibition was 41.3% (active). In the case of `Cc1ccc(NS(=O)(=O)c2c(C)[nH]c(=O)[nH]c2=O)cc1C` it was 0.26%; in that of `O=C(Nc1ccccc1)O/N=C1\CCCCC1c1ccc([N+](=O)[O-])cc1[N+](=O)[O-]` (stereo unspecified), 24.7%; in that of `CCOc1ccccc1N1CCN(C(=O)c2ccc3[nH]c(C)c(C)c3c2)CC1`, 48.8% (active).

As to `CCN(CC)c1ccc(C(=O)NNC(=O)CCc2nc3ccccc3c(=O)[nH]2)cc1`, the inhibition is 10.1%. The value for `O=[N+]([O-])c1cc(C(F)(F)F)ccc1NN=C1CCCC1` was -6.28%.

Consider `COc1ccc(CC(=O)N[C@@H]2c3cc(OC)c(OC)cc3C[C@H]2OCc2ccccc2)cc1`, for which the inhibition was 15.2%. The value for `Cc1cccc(Cn2cnc3c(N)c(C)c(C)cc32)c1` was 16.8%. For `COc1ccc(C2(CNC(=O)C(c3ccccc3)c3ccccc3)CCOCC2)cc1OC`, the inhibition was 15.2%. On to `O=C(CCC1CCCCC1)Nc1cc(C(F)(F)F)ccc1N1CCOCC1`, for which the inhibition was 27.5%. In the case of `Cc1[nH]n(C(N)=S)c(=O)c1N=Nc1ccc(Cl)cc1Cl` it was 47.4% (active); in that of `CCN(CC(=O)NCc1cccs1)c1nnnn1-c1ccccc1`, -19.2%. The value for `Cc1cn(COC/C=C/c2ccccc2)c(=O)[nH]c1=O` was 7.72%; that for `COc1ccccc1C1SCCN1C(=O)c1ccc([N+](=O)[O-])cc1` (stereo unspecified) was 41.9% (active); that for `CCC1(CC)Cc2ccccc2-c2nc3ccccc3c(=O)n21` was 16.4%. With `O=C(Nc1ccc(C(=O)NCc2ccccc2Cl)cc1)C1=CSCCO1`, the inhibition is -4.56%.

Consider `CCc1n[nH]c(=S)n1/N=C/c1c[nH]c2ccc(Br)cc12`, for which the inhibition was 12%. In the case of `Cn1c(C(=O)N2CCCC(C(=O)NCc3ccccc3)C2)cc2sccc21` (stereo unspecified) it was -2.21%; in that of `Nc1cccc(-c2cc(-c3ccccc3)nc(-c3cccc(N)c3)n2)c1`, 26.4%. In the case of `N/C(=N\OC(=O)Cc1ccccc1[N+](=O)[O-])c1ccc(Br)cc1` it was 57% (active).

Consider `CCOC(=O)Cc1csc(NC(=O)CSc2nnc(-c3cccnc3)n2Cc2ccco2)n1`, for which the inhibition was 13.4%. In the case of `CC(=O)Oc1ccc2c(c1)C(=O)c1ccccc1C2=O` it was 52.2% (active); in that of `CN(Cc1ccccc1)CC(O)COc1ccc(CNCc2cc3ccccc3s2)cc1` (stereo unspecified), -10.1%. The value for `CC/C(=N\O)C(C)(C)/[N+]([O-])=C/c1ccc(Br)cc1` was 5.1%; that for `CC(C)(CNC(=O)c1cc(=O)[nH]c2ccccc12)N1CCOCC1` was -7.73%. In the case of `CCOC(=O)N1CCC(N2Cc3cccc(C(=O)Nc4c(C)cccc4CC)c3C2=O)CC1` it was 51% (active); in that of `CCOc1ccc(C2/C(=C(/O)c3ccc4c(c3)CC(C)O4)C(=O)C(=O)N2CCCn2ccnc2)cc1` (stereo unspecified), -3.88%; in that of `COc1ccc(/C=N/N=C2/C(=O)Nc3ccccc32)cc1O`, 9.34%.

`CSc1nnc(NC(=O)c2nc(S(=O)(=O)Cc3ccc(C)cc3)ncc2Cl)s1`: the inhibition was 41% (active).

On to `COc1cc(C=O)ccc1Oc1nnnn1-c1ccccc1`, for which the inhibition is 22.8%. As for `COC(=O)c1ccc(CNC(=O)C2CCC(=O)N(Cc3cccc(F)c3)C2)cc1` (stereo unspecified), the inhibition is -22.8%. In the case of `O=C(CSc1ccc(-c2ccco2)nn1)Nc1cccc(F)c1` it was 3.73%.

Take `Cc1ccc(NC(=S)Nc2ncccc2C)c(C)c1`: the inhibition was 36.8%. In the case of `Cc1cccc(-n2ncc(Cl)c(Cl)c2=O)c1` it was -25.8%.

On to `CCOc1ccccc1NC(=O)Cn1nnc(C(=O)NCc2cccs2)c1N`, for which the inhibition is 10.5%. Regarding `CCOC(=O)c1ccc(N2C(=O)CC(N3CCN(C(=O)c4ccccc4)CC3)C2=O)cc1` (stereo unspecified), the inhibition was 20%. In the case of `O=S1(=O)CCO[C@H]2Cc3ccccc3[C@H]2N1Cc1ccccc1` it was 10%. In the case of `Cc1ccc(C(=O)NCC(=O)OCC(=O)Nc2cccc(S(=O)(=O)N3CCCC3)c2)cc1C` it was -7%; in that of `Cc1nc(Cl)c2oc3ccccc3c2n1`, 0.846%. In the case of `O=S(=O)(O)CCN1CCOCC1` it was 6.54%; in that of `CN(C)CCN(C(=O)C1CCCCC1)c1nc2cc3c(cc2s1)OCO3`, 16.1%. Consider `COc1ccc(OC)c(S(=O)(=O)N2CCCC(C(=O)N3CCC(C(N)=O)CC3)C2)c1` (stereo unspecified), for which the inhibition was -23.6%. The value for `Cc1ccc(C(=O)/C=C/c2c(C)nn(-c3ccccc3)c2Cl)cc1` was 42.7% (active); that for `CCOC(=O)CC(NC(=O)C1c2ccccc2Oc2ccccc21)c1ccc(C)cc1` (stereo unspecified) was 5.58%; that for `O=C(Nc1nnc(-c2ccccc2)o1)c1cc(-c2cccs2)nc2ccccc12` was 48.6% (active).

As for `CCCCOc1ccc(C(=O)NCC(=O)OCC(=O)N2CCN(S(=O)(=O)c3ccc(C)cc3C)CC2)cc1`, the inhibition was 15.7%. In the case of `CCC(=O)c1cn(CCOc2ccccc2OC)c2ccccc12` it was 4.25%; in that of `COc1ccc(OC)c(S(=O)(=O)n2c([N+](=O)[O-])cnc2C)c1`, 13.3%; in that of `Cc1nn(CC(=O)NCCc2ccccc2)c(=O)c2cc3occc3n12`, -16.4%.

As for `Cc1cccc(C(=O)OC(C)C(=O)NC2CCCc3ccccc32)c1O` (stereo unspecified), the inhibition is 14.7%. The value for `CC(=O)/C(=N\Nc1ccc(Cl)cc1Cl)Sc1cccc2cccnc12` was 53.2% (active); that for `Cc1cc(C)cc(NC(=S)NCc2ccc(F)cc2)c1` was 23.8%; that for `CCOC(=O)C(Cc1ccccc1)NC(=O)CCC(=O)c1ccc(OC)cc1` (stereo unspecified) was 23.1%. In the case of `CC1Cc2ccccc2N1CC(=O)Nc1ccc2c(c1)OC(F)(F)O2` (stereo unspecified) it was 20.8%. The value for `COc1ccc(Cl)cc1NC(=O)CN1CCN(C(=O)N2CCOCC2)CC1` was 1.52%; that for `Nc1nc2n(n1)C(c1ccco1)CC(c1ccc(Cl)c(Cl)c1)N2` (stereo unspecified) was 20.9%; that for `Cc1oc2cc(Br)c(O)c(Br)c2c1C(=O)c1ccccc1` was 41.8% (active).

Turning to `Cc1ccc(Oc2ccc3c(c2)C(=O)N(c2cccc4cccnc24)C3=O)cc1`, the inhibition was 18.3%.

Turning to `CCc1cccc(C)c1NS(=O)(=O)c1c(C)nc2sccn2c1=O`, the inhibition is 21.8%. On to `CC(C)(C)OC(=O)C[C@@H]1C/C=C\C[C@@H](CC(=O)N[C@H](CO)Cc2ccccc2)C(=O)NCCOC1=O`, for which the inhibition is -5.51%. In the case of `CCC(C)c1ccccc1NC(=O)CN(C)CC(=O)Nc1ccccc1SC` (stereo unspecified) it was 11.9%; in that of `O=C(CSc1ccc2nnc(-c3ccccc3)n2n1)N1CCCc2ccccc21`, -0.717%. For `Cn1c(C(=O)OC(C(=O)NC2CCCCC2)c2ccccn2)cc2sccc21` (stereo unspecified), the inhibition was 40.4% (active). The value for `COc1cccc(NC(=O)CN2CCN(CC(=O)Nc3ccccc3Cl)CC2)c1` was 19.6%. In the case of `CCCCN=C1C([N+](=O)[O-])=CC=C2C1=NC1(CCCCC1)N2O` it was 9%. The value for `S=C(NCCc1ccccc1)Nc1ccccc1` was 19.1%; that for `CC(C)Cn1c(N)c(C(=O)NCc2cccs2)c2nc3ccccc3nc21` was 43.7% (active).

Regarding `CCCCCCC(O)(CCN1CCCCC1)c1ccccc1` (stereo unspecified), the inhibition is 7.54%. `CCOc1ccc(C(C)NC(=O)CN2C(=O)NC3(CCCCC3)C2=O)cc1OCC` (stereo unspecified): the inhibition is 0.453%.

For `Cc1ccc(NC(=O)CCOc2ccccc2)cc1S(=O)(=O)Nc1ccccc1Cl`, the inhibition is 43.7% (active).

Consider `O=C(/C=C/c1cccs1)c1cc(Cl)ccc1OC(=O)N1CCOCC1`, for which the inhibition was 50.2% (active).

Turning to `COC(=O)NC1(C(F)(F)F)NC(=O)N(C2CCCCC2)C1=O` (stereo unspecified), the inhibition was -0.477%. In the case of `N/C(=N\OC(=O)c1cc(-c2ccccc2)nc2ccccc12)c1ccncc1` it was 57.4% (active); in that of `O=C(NCc1ccccc1Cl)C1CCC(CNc2c(N3CCCCC3)c(=O)c2=O)CC1` (stereo unspecified), -8.66%. The value for `CCOc1ccc(NC(=O)COc2ccc(C(=O)N3CCC(C(N)=O)CC3)cc2OC)cc1` was 3.08%. In the case of `CC(Nc1nc(C(F)(F)F)nc2ccccc12)c1cccs1` (stereo unspecified) it was 42.6% (active); in that of `COc1cc(NC(=O)C2CCN(c3cnccn3)CC2)cc(OC)c1`, 18.5%.
